Drawing on PubChem BioAssay, this text covers inhibition for 22 compounds.

Calls of active or inactive are those of the source. The rule behind the calls is not given here.

Chain of Pantothenate synthetase (Mycobacterium tuberculosis (strain ATCC 25618 / H37Rv)) (P9WIL5 whole entry, looked up): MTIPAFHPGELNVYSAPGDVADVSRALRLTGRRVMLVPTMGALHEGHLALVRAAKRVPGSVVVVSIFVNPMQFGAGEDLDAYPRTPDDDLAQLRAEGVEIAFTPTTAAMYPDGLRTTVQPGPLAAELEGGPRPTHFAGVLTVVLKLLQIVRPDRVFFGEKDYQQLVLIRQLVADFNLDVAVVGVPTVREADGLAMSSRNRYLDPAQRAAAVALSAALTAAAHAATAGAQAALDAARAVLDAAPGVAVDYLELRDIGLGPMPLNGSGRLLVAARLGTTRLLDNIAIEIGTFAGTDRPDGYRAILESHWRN

This assay concerns the target Pantothenate synthetase (Mycobacterium tuberculosis (strain ATCC 25618 / H37Rv)) (UniProt P9WIL5). As to the kind of experiment: Coupled enzyme confirmation of inhibitors against recombinant Mtb PanC (AID 375).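 Note: 0% = full reaction with vehicle and 100% = no enzyme background.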 The note with it: coupled enzyme assay; at 10 µM, hits give high values.
What is called inhibition is the relative decrease from the control value, in per cent. Take `CCOC(=O)c1c(-c2ccc(C)o2)csc1NC(=O)CN1CCN(CC)CC1`: the inhibition was 0% (inactive).
To `CC1(C)CC(=O)C(C=NCCc2ccc(S(N)(=O)=O)cc2)=C(O)C1` belongs 0% (inactive); to `COc1cc2c(cc1OC)CN(C(=O)CSc1nnc3scc(-c4ccccc4)n13)CC2`, 0% (inactive); to `Cc1ccccc1-n1nnc2c(=O)oc3ccccc3c21`, 0% (inactive).
To `COc1ccc(NC(=O)CN(c2ccc(C)cc2)S(C)(=O)=O)c(OC)c1` belongs 4% (inactive).
To `CC1=C(C#N)C(c2ccc3ncccc3c2)C(C#N)=C(C)N1` belongs 4% (inactive); to `Cc1ccc(C(=O)/C=C/Nc2cccc(O)c2)cc1`, 8% (inactive).
Turning to `CCOC(=O)C1CCN(C(=O)CCCCn2c(=O)[nH]c3ccccc3c2=O)CC1`, the inhibition is 2% (inactive).
To `Cn1c(=O)n(CCC(=O)O)c2ccccc21` belongs 7% (inactive); to `COC(=O)c1c(NC(=O)c2ccc(S(=O)(=O)N3CCOCC3)cc2)sc2c1CCN(C)C2`, 0% (inactive); to `CC(C)N(C(=O)CSc1nnc(-c2cc3ccccc3cc2O)n1Cc1ccco1)C(C)C`, 1% (inactive).
To `O=C(CNC(=O)c1cc2ccccc2o1)NCc1cccs1` belongs 0% (inactive).
To `O=C(c1ccc2c(c1)OCO2)N1CCNc2ccccc2C1` belongs 0% (inactive); to `O=C(Nc1cccc(NC(=O)c2ccco2)c1)c1ccc2c(c1)OCO2`, 0% (inactive); to `Cc1ccc2nsnc2c1S(=O)(=O)N1CCN(Cc2ccc3c(c2)OCO3)CC1`, 5% (inactive).
As to `CC(=O)NS(=O)(=O)c1ccc(NC(=O)c2ccccc2F)cc1`, the inhibition is 0% (inactive).
To `NC(=O)CSc1nnc(-c2cc3ccccc3o2)n1Cc1ccccc1` belongs 0% (inactive).
For `Cc1cc(C)c(NC2=NCC(=O)N2C2CCCCC2)c(C)c1`, the inhibition was 0% (inactive).
To `O=C1CC(C(=O)Nc2ccccc2)C2(CCCC2)O1` (configuration not stated) belongs 2% (inactive).
To `CC(=O)C1=C(O)C(=O)N(C2CCCCC2)C1c1ccccc1` (configuration not stated) belongs 0% (inactive); to `O=C(NCC1CCCO1)C1CCCN(S(=O)(=O)c2cccc3nsnc23)C1` (configuration not stated), 4% (inactive).
To `O=S1(=O)N=C(Nc2nc3c(s2)CCCC3)c2ccccc21` belongs 4% (inactive).
